Results taken from PubChem BioAssay (NCATS).
Inconclusive results are not listed. Calls of active or inactive are those of the source. The call rests on the fitted dose curve; in most records, active means well fitted inhibition curve with a large enough effect; inconclusive means small, poorly fitted or top-dose-only effect; inactive means no such curve, though single readings can be large or run the other way.

Each compound was assayed against Nuclear receptor ROR-gamma (Homo sapiens) (UniProt P51449) (assay: qHTS assay for small molecule antagonists of the retinoid-related orphan receptor gamma (ROR-gamma) signaling pathway (AID 651802; further: nearly all actives have a fitted effect of over 60% in size)). Conditions: ROR-gamma antagonist cell reporter assay; series mostly up to 92.2 µM.
Chain of Nuclear receptor ROR-gamma (Homo sapiens) (P51449 whole entry, looked up): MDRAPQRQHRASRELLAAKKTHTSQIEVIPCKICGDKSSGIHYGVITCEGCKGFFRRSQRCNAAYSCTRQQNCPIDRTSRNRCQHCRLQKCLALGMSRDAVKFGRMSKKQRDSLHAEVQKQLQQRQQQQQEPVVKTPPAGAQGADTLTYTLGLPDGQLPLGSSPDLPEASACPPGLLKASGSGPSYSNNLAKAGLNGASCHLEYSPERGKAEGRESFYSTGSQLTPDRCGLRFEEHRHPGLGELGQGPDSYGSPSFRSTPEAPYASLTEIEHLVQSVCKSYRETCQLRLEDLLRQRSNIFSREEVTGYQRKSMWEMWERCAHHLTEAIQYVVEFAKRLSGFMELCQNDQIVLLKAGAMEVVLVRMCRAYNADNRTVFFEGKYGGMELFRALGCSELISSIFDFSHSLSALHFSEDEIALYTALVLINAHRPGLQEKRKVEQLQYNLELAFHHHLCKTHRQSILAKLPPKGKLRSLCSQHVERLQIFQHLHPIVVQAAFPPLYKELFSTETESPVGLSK
From the text: National Center for Advancing Translational Sciences [NCATS]
NIH Chemical Genomics Center [NCGC]
National Institutes of Environmental Health Sciences [NIEHS]
National Toxicology Program [NTP]
Nuclear steroid hormone receptors are involved in many biological processes including inflammatory responses, cell proliferation, and apoptosis. Environmental factors or compounds disrupting these nuclear receptor pathways and gene expression may promote susceptibility to immunotoxicants and autoimmune diseases. One important group of these expression factors are the retinoid-related orphan receptors. To assess compounds that may interfere with the retinoid-related orphan receptor gamma (ROR-gamma) transcription factor, a cell-based luciferase assay was used.
The CHO cell-based assay utilizes a TET-inducible ROR expression factor and ROR response element-LUC reporter gene. Reporter activity was induced using doxycycline and measured after 16hr incubation. Luminescence was read using Viewlux (PerkinElmer), where a decrease in reporter activity would show a decrease in luminescence.
1,000 cells in 4 uL/well were dispensed into white wall/solid bottom 1536-well plates using a Multidrop Combi (Thermo Scientific) dispenser. Following transfer of 23 nL compound or DMSO vehicle by a pin tool, the plates were treated with 1 ul doxycycline to induce reporter gene activity. After 16hr incubation at 37C and 5% CO2, 5uL one-glo (promega) was added to each plate and following 30 min incubation at room temperature, luminescence was quantified on a ViewLux (PerkinElmer) plate reader.
With `CCCC(O)C(CC)CO` (centres undefined) the outcome was “inactive”.
With `CCCCCCCC(=O)OCC(COC(=O)CCCCCCC)OC(=O)CCCCCCC` the outcome was “inactive”.
In the case of `CCCCCC(N)=O`, the outcome is reported as “inactive”.
In the case of `O=C(c1ccccc1)C(O)c1ccccc1` (centres undefined), the outcome is reported as “inactive”.
With `CC(=O)OCC(COC(C)=O)OC(C)=O` the outcome was “inactive”.
With `O=C1c2cccc(O)c2C(=O)c2c(O)cccc21` the outcome was “inactive”.
In the case of `O=C1C(c2[nH]c3ccccc3c2O)=Nc2ccccc21`, the outcome is reported as “inactive”.
In the case of `CC(=O)Nc1ccc(C(=O)O)cc1`, the outcome is reported as “inactive”.
`CC(=O)NS(=O)(=O)c1ccc(N)cc1` was tested, and the outcome was “inactive”.
For `CCCCOC(=O)c1ccc(N)cc1`, the outcome was “inactive”.
For `CCN(CC)C(=O)c1cccc(C)c1`, the outcome was “inactive”.
For `Nc1ccc(S(=O)(=O)c2ccc(N)cc2)cc1`, the outcome was “inactive”.
For `Cc1c(N(C)C)c(=O)n(-c2ccccc2)n1C`, the outcome was “inactive”.
For `Cc1cc(=O)[nH]c(=S)[nH]1`, the outcome was “inactive”.
